Screens from PubChem BioAssay.
Mito fusion yeast: qHTS Assay for Small Molecule Inhibitors of Mitochondrial Division or Activators of Mitochondrial Fusion; S. cerevisiae fusion-defective mutant growth rescue, CellTiterGlo 48 h; Potency, µM (top dose mostly 46.1 µM), for the others: at the highest dose growth rescue (activation), most hits filed as activators; hit rate 0.23% among 320,000; AID 485298, 2010; note: % of control where 0% means no effect; nearly all actives have a fitted effect of over 45% in size
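S. cerevisiae fusion-defective temperature-sensitive mutants (e.g. fzo1-1, mgm1-5) grown 48 h at 37C in YPEG (ethanol/glycerol non-fermentable) medium with 23 nl compound per well; growth rescue read as CellTiterGlo luminescence.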
Integrin act MD: qHTS for Activators of Integrin-Mediated Alleviation for Muscular Dystrophy; alpha7betagal myoblasts, beta-gal FDG fluorescence, 48 h; Potency, µM (titrated, usually from 38.3 µM), for inactives: top-dose activation, usual class: activators; hit rate 0.064% among 350,000; AID 624291, 2012;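 note: 100% = response of the positive control SU9516; nearly all actives have a fitted effect of over 60% in size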
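Alpha7betagal+/- myoblasts (passage 13) were plated 16-24 hr, then exposed to compounds (1:260 dilution of DMSO stock) for 48 hours at 37C. After MPER lysis, β-galactosidase reporter activity was read as FDG fluorescence (ex 480/em 540) after 30 minutes.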
RORg inh: qHTS for inhibitors of ROR gamma transcriptional activity; Nuclear receptor ROR-gamma (Mus musculus), P51450; Drosophila S2 Gal4-RORgamma UAS-luciferase reporter, 20 h; Potency, µM (highest dose often 53.6 µM), for the others: top-dose activity change, negative = inhibition, most hits filed as inhibitors; hit rate 5.4% among 310,000; note: % is set by controls: 0 for no effect and ±100 for the full control effect; nearly all actives have a fitted effect of over 60% in size
Target sequence (P51450 whole entry, looked up, the tested form may be a part): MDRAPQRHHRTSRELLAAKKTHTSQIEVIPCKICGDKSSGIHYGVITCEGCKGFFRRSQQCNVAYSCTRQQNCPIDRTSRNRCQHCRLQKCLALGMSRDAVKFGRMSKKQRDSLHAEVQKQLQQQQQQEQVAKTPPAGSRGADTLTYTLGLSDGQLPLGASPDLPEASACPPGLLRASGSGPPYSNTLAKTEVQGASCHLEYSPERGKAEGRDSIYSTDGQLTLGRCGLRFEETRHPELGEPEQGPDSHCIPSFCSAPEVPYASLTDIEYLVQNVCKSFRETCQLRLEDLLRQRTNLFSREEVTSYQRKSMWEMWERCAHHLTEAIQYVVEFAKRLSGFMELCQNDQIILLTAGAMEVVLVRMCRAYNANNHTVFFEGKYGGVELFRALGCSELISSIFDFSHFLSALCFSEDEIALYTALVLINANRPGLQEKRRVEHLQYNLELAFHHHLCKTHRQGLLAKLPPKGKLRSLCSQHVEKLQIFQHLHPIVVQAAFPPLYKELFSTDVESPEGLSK
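Using a luciferase readout, inhibitors were identified by reduced reporter activity in Drosophila cells coexpressing a copper-inducible Gal4–ROR gamma fusion and UAS-driven Photinus luciferase, incubated 20 hr after 700 uM copper sulfate.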
VP16 counter: VP16 counterscreen qHTS for inhibitors of ROR gamma transcriptional activity; Drosophila S2 Gal4-VP16 UAS-luciferase, luminescence, 20 h; Potency, µM (doses to about 53.6 µM), inactives show top-dose activity, negative = inhibition, most hits filed as inhibitors; hit rate 3.5% among 310,000;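 note: Gal4-VP16 expression switched on by copper sulfate through the metallothionein promoter; % is set by controls: 0 for no effect and ±100 for the full control effect; nearly all actives have a fitted effect of over 50% in size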
uPA generation: qHTS for Inhibitors of Cell Surface uPA Generation. AID 540303, 2011. Potency, µM (highest dose often 38.3 µM), for the others: at the highest dose activity change, negative = inhibition, hits mostly inhibitors. hit rate 0.31% among 330,000. cell surface uPA generation assay, qHTS; active = well fitted inhibition curve with a large enough effect; inconclusive = small, poorly fitted or top-dose-only effect; inactive = no such curve, though single readings can be large or run the other way; tested in mouse RAW 264.7 cells; note: % is set by controls: 0 for no effect and ±100 for the full control effect; nearly all actives have a fitted effect of over 55% in size
Chronic BCR inh: qHTS Assay to Find Inhibitors of Chronic Active B-Cell Receptor Signaling. Potency, µM (titrated, usually from 46.1 µM), inactives show top-dose activity change, negative = inhibition, most hits filed as inhibitors. ABC-DLBCL IkBa-CBG/CBR reporter, luminescence ratio, 4 h. hit rate 0.05% among 340,000; active = well fitted inhibition curve with a large enough effect in the signal ratio, with a control signal flat, not every such curve was filed as active; inconclusive = small, poorly fitted or top-dose-only effect, or effect the other way, or a change in a side signal; the % refers to the signal ratio;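 note: plate controls were basal doxycycline-induced cells for no effect and cells given 10 µM MG132 for full effect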
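Doxycycline induced both beetle luciferases in TMD8 lymphoma cells; IKK-driven degradation limits the IkappaBalpha-fused green signal, while red luminescence normalises for cell number and nonspecific effects. Compounds tested up to 46 uM, 4 hrs.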
* = called active by the depositor; ? = inconclusive; / = no result shown; [ ] = remark or other dose. A selection: hits, their analogues and other compounds. The true share with any hit is near 5.5%. Unless noted, calls come from the whole dose curve; as a rule, active = well fitted curve in the direction sought with a large enough effect; inconclusive = small, poorly fitted or top-dose-only effect, or another doubt; inactive = no such curve, though single readings can be large; an effect the other way counts as inactive or inconclusive. Potency is the fitted concentration of half-maximal effect.

SMILES	Mito fusion yeast	Integrin act MD	RORg inh	VP16 counter	uPA generation	Chronic BCR inh
COc1ccc(S(=O)(=O)Nc2ccc(S(=O)(=O)Nc3nccs3)cc2)cc1	-6.2%	12.6µM*	-4.2%	-5.5%	-6.4%	-2.5%
Cc1oc2c(C)c3oc(=O)c(CCC(=O)O)c(C)c3cc2c1-c1ccccc1	3.55µM*	32.9%	11.5%	-3.5%	-6.0%	-1.5%
COc1cc(C2OC(=O)c3c2ccc(OC)c3OC)ccc1O (stereo not given)	-5.4%	/	/	/	/	?
COC(=O)C1=NN(C(=O)c2ccccc2)C(O)(c2ccc([N+](=O)[O-])cc2)C1 (stereo not given)	-0.3%	?	5.01µM*	7.08µM*	-4.5%	?
Cc1ccccc1C(=O)O/N=C(\N)c1ccccc1	3.0%	?	7.08µM*	10µM*	-18.6%	?
C/C(=N/NC(=O)c1cccs1)c1cccs1	-2.8%	-0.8%	?	-1.5%	-7.1%	?
C[C@H](NC(=O)c1nc[nH]c1C(=O)N[C@@H](CCCCNC(=O)OC(C)(C)C)C(=O)OC(C)(C)C)C(=O)OCc1ccccc1	-1.8%	7.9%	-20.2%	?	?	1.0%
CCN(CC)C(=O)[C@H]1C[C@H](CC(=O)NC(C)(C)C)C(=O)N2CCc3c([nH]c4ccc(Cl)cc34)[C@]12C	/	-10.0%	/	/	-8.2%	-3.5%
CO[C@]12C[C@@H](COC(=O)c3cncc(Br)c3)CN(C)[C@@H]1Cc1cn(C)c3cccc2c13	/	/	-1.4%	-8.9%	/	/
O=C(O)/C=C/C(=O)c1ccc2c(c1)CCc1ccccc1-2	-21.6%	-39.9%	/	/	5.01µM*	?
Clc1ccccc1Nc1c2c(nc3ncnn13)CCC2	-1.1%	-21.1%	10µM*	?	/	?
O=[N+]([O-])c1ccccc1/C=C/C=N/n1c(-c2ccccc2F)n[nH]c1=S	-5.4%	-4.2%	14.1µM*	-3.5%	1.0%	?
CC(C)(C)c1ccc(C(=O)/C=C2\NC(=O)CS2)cc1	10.2%	-16.6%	3.16µM*	10µM*	-18.9%	?
Cc1cc(S(=O)(=O)/N=C(\N)c2ccc(C(N)=O)cc2)cc(C)c1F	0.1%	-3.9%	-0.6%	-2.2%	9.3%	-1.3%
COc1ccccc1CNC(=O)C1CCN(S(=O)(=O)c2ccc3c(c2)CC(C)N3C(C)=O)CC1 (stereo not given)	-11.6%	16.2%	0.0%	-3.6%	-0.5%	?
CCCCOC(=O)c1ccc(NC(=O)c2nn(C)cc2Br)cc1	?	-39.1%	37.3%	3.55µM*	1.0%	-10.9%
C=C1C(=O)O[C@H]2[C@H]1[C@@H](O)CC(=C)[C@@H]1CC(=O)[C@@H](C)[C@H]21	-25.1%	0.0%	12.6µM*	?	-14.8%	?
CCc1ccc(NC(=S)N(Cc2ccccc2)Cc2ccccn2)cc1	3.2%	0.0%	0.316µM*	?	-7.2%	9.5%
COc1ccc(-c2nc(CN3CCN(Cc4cccc(F)c4)CC3)c(C)o2)cc1	-15.6%	11.1%	?	-28.1%	1.9%	2.3%
CCCCn1c(N)c(N(CCOC)C(=O)c2cc(Cl)nc3ccccc23)c(=O)[nH]c1=O	-6.6%	-11.8%	/	/	1.8%	-1.9%
CCn1ccnc1CN1CCc2c([nH]c3ccccc23)C1CC(C)C (stereo not given)	-5.9%	?	3.16µM*	7.94µM*	13.6%	?
CCOC(=O)N1CCN(C(=O)c2ccc3c(=O)n(-c4ccc(OC)cc4OC)c(=S)[nH]c3c2)CC1	2.5%	-39.2%	-18.2%	0.6%	-1.7%	7.6%
COc1ccc(-c2nn(C)c(=O)c3ccccc23)cc1CNS(C)(=O)=O	2.3%	18.4%	?	17.5%	-6.4%	18.4µM*
O=C(CCc1ccccc1)NC(NC(=S)Nc1cccc(Cl)c1)C(Cl)(Cl)Cl (stereo not given)	5.5%	-4.6%	?	9.6%	-7.3%	11.0%
CO/N=C(\C)CCN1CCc2nc(-c3ccccc3)c(-c3ccccc3)cc2C1	/	/	-23.4%[10 µM]	5.5%[10 µM]	/	/
SMILES	Mito fusion yeast	Integrin act MD	RORg inh	VP16 counter	uPA generation	Chronic BCR inh
O=C(N/N=C/c1c(Cl)cccc1Cl)c1ccccc1F	/	-4.7%	-11.8%	-0.8%	2.3%	-2.6%
COc1ccc(-c2nc3ccccc3s2)cc1	3.7%	-11.4%	8.91µM*	?	3.55µM*	1.9%
CC1=NN(C(=O)c2ccc(Cl)cc2)C(O)(c2ccccc2)C1 (stereo not given)	1.2%	-33.8%	10µM*	12.6µM*	-0.4%	?
CC(=O)c1ccc(NC(=O)Nc2ncn(Cc3cccc(C)c3)n2)cc1	6.8%	-24.0%	?	7.0%	/	-6.5%
CCOC(=O)c1cccc(NC(=O)c2c(NCc3ccccc3)[nH]c(=O)[nH]c2=O)c1	/	10.1%	/	/	-22.5%	/
CC(C)(C)c1cccc(Cn2nnc3ccccc32)c1O	20µM*	-23.6%	/	/	-3.8%	?
COc1ccc(C(=O)Nc2cc(-c3ccc(C)cc3)no2)cc1	0.6%	-68.4%	3.16µM*	-23.5%	10.3%	6.8%
CC12CC3CC(C)(C1)CC(C(=O)NC1=NCCS1)(C3)C2	19.8%	-26.8%	2.82µM*	7.94µM*	3.3%	?
Fc1ccccc1CN(CCN1CCOCC1)C(=S)Nc1ccccc1Cl	7.5%	-16.6%	?	?	-0.5%	-2.8%
Cc1cccnc1NC(=O)c1ccc(Cl)c(S(=O)(=O)N2CCCCCC2)c1	3.8%	7.5%	3.98µM*	?	-1.0%	?
Oc1[nH]c(N=C2N=c3ccccc3=N2)c2ccccc12	-8.4%	9.0%	0.501µM*	2.51µM*	-16.7%	?
OCCN1CCN(CC(O)COc2ccc3ccccc3c2)CC1 (stereo not given)	0.6%	16.5%	-4.2%	-7.9%	-5.2%	14.1%
COc1ccccc1C(=O)NC(=S)/C=C1/N(C)c2ccccc2C1(C)C	6.9%	-43.8%	3.5%	2.9%	-7.9%	-4.1%
Cc1c(C(=O)OCC(=O)Nc2c(C)n(C)n(-c3ccccc3)c2=O)oc2ccccc12	1.8%	3.3%	2.2%	-19.4%	-1.0%	0.2%
